# From ChEMBL document CHEMBL1157539, “Thousands of chemical starting points for antimalarial lead identification” (Nature, 2010)
# Key:
# Format in all cases: functional
# [1] = system: Plasmodium falciparum; assay: GSK_TCMDC: Inhibition of Plasmodium falciparum 3D7 in whole red blood cells, using parasite LDH activity as an index of growth. Test compounds present at 2uM
# [2] = system: Plasmodium falciparum; assay: GSK_TCMDC: Inhibition of Plasmodium falciparum Dd2 in whole red blood cells, using parasite LDH activity as an index of growth. Test compounds present at 2uM
# [3] = system: HepG2; assay: GSK_TCMDC: Percent inhibition of human HepG2 cell line. Test compounds present at 10uM.
SMILES,Inhibition [1] [%],Inhibition [2] [%],Inhibition [3] [%]
CCC(CC)(Cc1ccccc1)NC(=O)[C@H](CC(C)C)Nc1ccc(C#N)c2ccccc12.O=C(O)C(F)(F)F,90,73,57
O=C(c1ccc(O)c(-c2cc(Cl)cc(Cl)c2)c1)N(CCO)CCO,94,62,1
FC(F)(F)c1ccc(Nc2nnnc3ccccc23)cc1,90,82,3
CC(C)(C)c1nn(-c2ccccc2)c2[nH]c(=O)c(CNCCc3ccccc3)cc12,94,90,0
COc1ccc(-c2nonc2NC(=O)c2ccc(OC(C)C)cc2)cc1OC,100,99,11
Cc1cc(=NN=Cc2ccc(Cl)cc2)c2ccc(F)cc2[nH]1,100,87,6
C[C@@H](NC(=O)c1nn(-c2ccc(Cl)cc2)c(=O)c2ccccc12)C(C)(C)C,95,20,7
O=C(Nc1ccc(Cl)cc1)Nc1ccc(-c2csc(-c3nc4ccccc4[nH]3)c2)cc1,90,40,59
CCCCCCCCc1c(C)nc(C)c(I)c1O,91,77,5
CCc1nc2nc(C)cc(Nc3ccc4c(c3)OCCO4)n2n1,88,55,8
CCN(CC)CCN(Cc1ccc(-c2ccc(C(F)(F)F)cc2)cc1)C(=O)Cn1c(CCc2ccc(F)c(F)c2)nc(=O)c2ccccc21.O=C(O)C(O)C(O)C(=O)O,99,62,31
COC(=O)c1ccc2nc(-c3ccc(C(=O)NCc4ccc(Cl)c(Cl)c4)cc3)[nH]c2c1,95,3,1
CN(C)CCCOc1ccc(-c2nc(-c3ccc4c(c3)CCC4=NO)c(-c3ccncc3)[nH]2)cc1.Cl,96,63,68
COc1ccc(-c2cccc(NC(=O)c3cccc(F)c3)c2)cc1CN1CCCN(C)CC1.O=C(O)C(F)(F)F,100,78,42
COc1ccccc1CN1CCC(CNC(=O)c2cc(-c3cccc(C(F)(F)F)c3)cs2)C1.O=C(O)C(F)(F)F (stereo unspecified),84,1,25
COc1ccc2nccc([C@@H](O)CN3CCC(NC(=O)C(=O)c4c[nH]c5c(C)cccc45)CC3)c2c1,100,94,17
COc1cc(N)cc2sc(N)nc12,99,99,0
Cc1cccc2nc(-c3ccc(-c4ccc(CNCc5ccc(S(C)(=O)=O)cc5)cc4)cc3)[nH]c12.O=C(O)C(F)(F)F,93,38,19
COc1ccc(C(=O)Nc2ccc3nc(N4CCCCC4)cc(C)c3c2)cc1OC,92,7,15
CN(C)CCCn1cncc1-c1ccc2ncnc(Nc3ccc(OCc4ccccc4)cc3)c2c1,100,100,37
CCOC(=O)c1ccc(N=C2SC(=Cc3cc(Br)ccc3O)C(=O)N2C)cc1,99,96,0

SMILES,Inhibition [1] [%],Inhibition [2] [%],Inhibition [3] [%]
O=C(Cn1c(CCc2cccc(F)c2F)nc(=O)c2cccnc21)N(Cc1ccc(-c2ccc(C(F)(F)F)cc2)cc1)C1CCN(C2CCOCC2)CC1.O=C(O)C(O)C(O)C(=O)O,94,67,100
CCCN1CCN(CCCNc2c3ccccc3nc3ccccc23)CC1.Cl,99,0,36
O=C(/C=C/c1ccc(Cl)c(Cl)c1)NCCCCCN1CCCC(CNC(=O)Nc2ccc(Oc3ccccc3)cc2)C1 (stereo unspecified),99,6,26
c1ccc(Oc2ccc(Nc3ccnc4ccc(-c5ccco5)cc34)cc2)cc1,87,32,0
CCN(CC)CCNc1ccnc2c3ccccc3n(C)c12,100,99,14
O=C(/C=C/c1ccc(Cl)c(Cl)c1)NCCCCCN1CCC(NC(=O)NC2CCCCC2)CC1,96,44,22
CC(C)c1ccc(NC(=O)N2CCc3ccc(OCCN(C(C)C)C(C)C)cc32)c(Br)c1.O=C(O)C(F)(F)F,86,5,6
CN(C)CCCc1cc(NC(=O)Nc2cccc(Cl)c2Cl)ccc1I.Cl,100,45,12
CCOc1ccc2c(c1)OC(c1ccccc1)(C(F)(F)F)NC2=O (stereo unspecified),100,98,0
Cc1[nH]c(C)c(-c2ccc(-c3ccccc3)nc2)c(=O)c1Br,96,95,0
CN1CCc2cc(NS(=O)(=O)c3ccc(-c4ccc(Cl)s4)cc3)c(N3CCCCC3)cc2CC1.Cl,98,29,14
COCCN1CCC(C(=O)NCC(C)(C)c2nc(-c3ccc(Br)c(O)c3)c(-c3ccncc3)[nH]2)CC1.Cl,99,6,0
Cl.NC1=NC(CCc2ccccc2)N(c2ccc(Cl)cc2)C(N)=N1 (stereo unspecified),94,20,2
CC(C)=CCc1c(-c2ccc(O)cc2O)oc2c3c(cc(O)c2c1=O)OC(C)(C)C=C3 [MORUSIN],89,8,1
CCOc1cc(C)ccc1C1CCN(CCCCNC(=O)c2cccc(-c3ccc(C(F)(F)F)cc3)c2)CC1,99,55,39
Br.CC(=O)Nc1nc(C)c(-c2csc(Nc3ccc(Cl)cc3)n2)s1,96,93,14
Fc1ccc2[nH]c(-c3ccc(-c4ccc(CN5CCC(CCN6CCCCC6)CC5)cc4)s3)nc2c1.O=C(O)C(F)(F)F,100,100,96
COc1cc2nc(N3CCC(NC(=O)c4cccc(N(C)C)c4)CC3)nc(N)c2cc1OC.O=C(O)/C=C\C(=O)O,98,0,6
CCN(CCNC(=O)Nc1cc(C(F)(F)F)cc(C(F)(F)F)c1)c1cccc(C)c1,98,100,0
Cc1ccc(Nc2ccnc3ccc(C(F)(F)F)cc23)cc1O.O=C(O)C(F)(F)F,100,69,23
CCN1CCN(c2cc(C)c3cc(NC(=O)c4ccc([N+](=O)[O-])c(C)c4)ccc3n2)CC1,92,39,8

SMILES,Inhibition [1] [%],Inhibition [2] [%],Inhibition [3] [%]
CCc1ccc(CN2CCC(NC(=O)c3ccc(-c4ccc(N(C)C)cc4)s3)CC2)cc1.O=C(O)C(F)(F)F,84,44,52
Cc1ccc(C(=O)Cn2nc(-c3ccc(C)c(S(=O)(=O)N4CCCC4)c3)ccc2=O)cc1,94,70,0
O=C(NCCNc1nc(NCCNC(=O)Nc2ccccc2)c2ccc(=O)n(-c3c(F)cccc3F)c2n1)Nc1ccccc1,94,87,1
COc1cc(F)c2nccc([C@@H](O)CN3CCC(NCc4ccc5c(n4)NC(=O)CS5)C(F)C3)c2c1.Cl (stereo partly specified),87,80,32
CC(C)(C)C(Cn1ccnc1)NCc1c[nH]nc1-c1ccc(-c2ccccc2)cc1 (stereo unspecified),98,69,15
COc1ccccc1NC(=O)Nc1cccc(-c2cccc(-c3nc4cccc(C)c4[nH]3)c2)c1,100,90,11
Cc1cc2ccc(-c3cccc(CN)c3)cc2nc1N.Cl,100,1,0
Cc1cnc(C(=O)Nc2cccc(-c3cccc(-c4nc5cccc(C)c5[nH]4)c3)c2)cn1,99,45,15
CC(C)Oc1cccc(-c2ccc(C(=O)NCC3CCCN(Cc4cccc(C(F)(F)F)c4)C3)s2)c1.O=C(O)C(F)(F)F (stereo unspecified),91,28,10
CCCc1cc(C)ccc1OCCCON1C(NC(=O)OCC)=NC(NC(=O)OCC)=NC1(C)C,95,97,62
COc1ccccc1CCNc1nc(C)cc(NCCC(=O)Nc2ccccc2)n1.O=C(O)C(F)(F)F,100,24,7
CCNC(=O)Nc1ccc(-c2ccc(-c3nc4cccc(C)c4[nH]3)s2)cc1,96,13,18
COc1ccc(Nc2nccc(-c3ccc4c(-c5ccsc5)cnc(N)c4c3)n2)cc1,100,98,38
Fc1cccc(Cl)c1-c1nc(NCCC(c2ccccc2)c2ccccc2)no1,99,87,4
Cc1cc(CN2CCCC(OC(c3ccc(F)cc3)c3ccc(F)cc3)C2)ccc1O (stereo unspecified),89,82,28
COc1cc(/C=C/C(=O)NCC(CCNc2cc(=O)c3ccccc3[nH]2)NCc2cc(Br)cc(Br)c2)cc(OC)c1 (stereo unspecified),90,28,0
COc1ccc(O)c(Cc2cnc3nc(N)nc(N)c3c2C)c1.O=C(O)C(F)(F)F,94,74,56
Br.c1cc(C2=NC3CCCCC3N2)ccc1OCCCOc1ccc(C2=NC3CCCCC3N2)cc1 (stereo unspecified),99,64,0
O=C(Nc1ccc(Cl)cc1)Nc1cccc(CCNCc2ccccc2)c1.O=C(O)C(F)(F)F,100,12,16
O=C(Nc1ccc(-c2cccc(-c3nc4cc(C(F)(F)F)ccc4[nH]3)c2)cc1)c1ccc(=O)[nH]n1,87,13,72
